{"source": "PubChem BioAssay (NCI)", "key": {"[1]": {"assay": "NCI Yeast Anticancer Drug Screen. Data for the wt1 strain (AID 149);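 further: 0% = growth of vehicle-treated wt1 cultures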", "conditions": "S. cerevisiae wt1 strain (SPY 50644) growth inhibition, hits give high values", "outline": "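wt1 yeast, compound-treated; % growth inhibition vs vehicle control.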"}, "[2]": {"assay": "NCI Yeast Anticancer Drug Screen. Data for the rad50EPP+ strain (AID 151);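 further: 0% = growth of vehicle-treated control cultures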", "conditions": "S. cerevisiae rad50 mutant strain, hits give high values", "outline": "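In this screen, rad50EPP+ yeast were exposed to compounds. Growth inhibition was scored against vehicle-treated controls.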"}, "[3]": {"assay": "NCI Yeast Anticancer Drug Screen. Data for the mgt1 strain (AID 153)", "conditions": "S. cerevisiae mgt1 mutant growth inhibition, hits give high values", "outline": "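mgt1 strain exposed; growth vs vehicle control recorded as inhibition.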"}, "[4]": {"assay": "NCI Yeast Anticancer Drug Screen. Data for the rad50 strain (AID 155);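 further: 0% = growth of vehicle-only cultures of the same strain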", "conditions": "S. cerevisiae rad50 strain growth inhibition, hits give high values", "outline": "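Genetically altered yeast (DNA repair pathway); compound treatment; growth inhibition vs vehicle ctrl.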"}, "[5]": {"assay": "NCI Yeast Anticancer Drug Screen. Data for the mec2-1 strain (AID 157)", "conditions": "S. cerevisiae mec2-1 strain, hits give high values", "outline": "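Vehicle-treated cultures served as reference for growth inhibition of compound-exposed mec2-1 yeast.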"}, "[6]": {"assay": "NCI Yeast Anticancer Drug Screen. Data for the rad14 strain (AID 159);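 further: 0% = growth of vehicle-treated control cultures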", "conditions": "S. cerevisiae rad14 strain growth inhibition, hits give high values", "outline": "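Test compounds were applied to a repair-deficient yeast strain. Its growth was then compared with that of cultures given vehicle alone, and inhibition was expressed relative to those controls.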"}, "[7]": {"assay": "NCI Yeast Anticancer Drug Screen. Data for the sgs1 mgt1 strain (AID 161);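 further: 0% = growth of cultures given vehicle only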", "conditions": "S. cerevisiae sgs1 mgt1 strain, hits give high values", "outline": "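Genetically altered yeast, compound exposure, growth inhibition relative to vehicle.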"}, "[8]": {"assay": "NCI Yeast Anticancer Drug Screen. Data for the CLN2oe strain (AID 163);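 further: 0% = growth of vehicle-only control cultures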", "conditions": "S. cerevisiae CLN2oe strain, hits give high values", "outline": "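Inhibition relative to vehicle-treated yeast is reported. Cells: strain with genetic alteration in cell-cycle control, grown with compound.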"}, "[9]": {"assay": "NCI Yeast Anticancer Drug Screen. Data for the cln2 rad14 strain (AID 165);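 further: 0% = growth equal to vehicle treated cultures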", "conditions": "S. cerevisiae cln2 rad14 strain, hits give high values", "outline": "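Each compound was tested on cln2 rad14 yeast. Inhibition of growth was calculated against vehicle-exposed controls.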"}, "[10]": {"assay": "NCI Yeast Anticancer Drug Screen. Data for the bub3 strain (AID 167)", "conditions": "S. cerevisiae bub3 mutant strain, hits give high values", "outline": "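Yeast carrying a defined mutation is treated with each compound, and growth is compared with that of vehicle-exposed cells to give inhibition.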"}, "[11]": {"assay": "NCI Yeast Anticancer Drug Screen. Data for the wt2 strain (AID 169);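 further: 0% = growth of vehicle-treated yeast cultures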", "conditions": "S. cerevisiae wt2 strain growth inhibition, hits give high values", "outline": "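Inhibition of yeast growth was determined after compound treatment, normalised to controls receiving only vehicle.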"}, "[12]": {"assay": "NCI Yeast Anticancer Drug Screen. Data for the mlh1 strain (AID 171);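 further: 0% = growth of vehicle-treated control cultures of the same strain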", "conditions": "S. cerevisiae mlh1 strain growth inhibition, hits give high values", "outline": "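Vehicle-normalised growth inhibition of a repair- or checkpoint-altered yeast strain following compound treatment.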"}, "[13]": {"assay": "NCI Yeast Anticancer Drug Screen. Data for the sgs1 strain (AID 173);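 further: 0% = growth of vehicle-only control cultures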", "conditions": "S. cerevisiae sgs1 mutant, hits give high values", "outline": "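Screen format: yeast with repair or checkpoint alterations, compound exposure, growth read relative to vehicle.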"}, "[14]": {"assay": "NCI Yeast Anticancer Drug Screen. Data for the mlh1 rad18 strain (AID 175)", "conditions": "S. cerevisiae mlh1 rad18 strain growth inhibition, hits give high values", "outline": "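Vehicle-treated cultures served as the reference for growth inhibition in a yeast strain carrying DNA damage repair alterations exposed to each compound.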"}, "[15]": {"assay": "NCI Yeast Anticancer Drug Screen. Data for the rad18 strain (AID 177)", "conditions": "S. cerevisiae rad18 mutant growth inhibition, hits give high values", "outline": "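Test articles were incubated with altered yeast defective in DNA damage repair. Results are given as inhibition of growth versus vehicle.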"}, "[16]": {"conditions": "at 5.0 µM (retest, dose inferred, filed as 0.5)"}, "[17]": {"conditions": "at 50.0 µM (retest, dose inferred, filed as 5.0)"}}, "note": "Compounds without any hit were thinned out: in the full panel of roughly 79,000, 15% have a hit. A number with no mark means an inactive call. Active and inactive are the calls of the source. No stated cut-off is given here; in the data, active means growth inhibition above about 70%; inactive means the rest."}
{"smiles": "O=C(O)CCCC1CCCc2c1ccc1ccccc21", "note": "(stereo not drawn)", "values": [{"measurement": "growth inhibition", "setting": "[1]; at 1.2 µM", "result": -3, "unit": "%"}, {"measurement": "growth inhibition", "setting": "[1]; at 3.7 µM", "result": 2, "unit": "%"}, {"measurement": "growth inhibition", "setting": "[1]; at 11.0 µM", "result": 2, "unit": "%"}, {"measurement": "growth inhibition", "setting": "[1]; at 33.0 µM", "result": 38, "unit": "%"}, {"measurement": "growth inhibition", "setting": "[1]; at 100.0 µM", "result": "99% (active)"}, {"measurement": "growth inhibition", "setting": "[2]; at 1.2 µM", "result": 3, "unit": "%"}, {"measurement": "growth inhibition", "setting": "[2]; at 3.7 µM", "result": 8, "unit": "%"}, {"measurement": "growth inhibition", "setting": "[2]; at 11.0 µM", "result": 29, "unit": "%"}, {"measurement": "growth inhibition", "setting": "[2]; at 33.0 µM", "result": 59, "unit": "%"}, {"measurement": "growth inhibition", "setting": "[2]; at 100.0 µM", "result": "81% (active)"}, {"measurement": "growth inhibition", "setting": "[3]; at 1.2 µM", "result": -4, "unit": "%"}, {"measurement": "growth inhibition", "setting": "[3]; at 3.7 µM", "result": -3, "unit": "%"}, {"measurement": "growth inhibition", "setting": "[3]; at 11.0 µM", "result": 4, "unit": "%"}, {"measurement": "growth inhibition", "setting": "[3]; at 33.0 µM", "result": 59, "unit": "%"}, {"measurement": "growth inhibition", "setting": "[3]; at 100.0 µM", "result": "99% (active)"}, {"measurement": "growth inhibition", "setting": "[4]; at 1.2 µM", "result": -2, "unit": "%"}, {"measurement": "growth inhibition", "setting": "[4]; at 3.7 µM", "result": 0, "unit": "%"}, {"measurement": "growth inhibition", "setting": "[4]; [16]", "result": 6, "unit": "%"}, {"measurement": "growth inhibition", "setting": "[4]; at 11.0 µM", "result": 8, "unit": "%"}, {"measurement": "growth inhibition", "setting": "[4]; at 33.0 µM", "result": 58, "unit": "%"}, {"measurement": "growth inhibition", "setting": "[4]; [17]", "result": "89% (active)"}, {"measurement": "growth inhibition", "setting": "[4]; at 50.0 µM", "result": "88% (active)"}, {"measurement": "growth inhibition", "setting": "[4]; at 100.0 µM", "result": "99% (active)"}, {"measurement": "growth inhibition", "setting": "[5]; at 1.2 µM", "result": -2, "unit": "%"}, {"measurement": "growth inhibition", "setting": "[5]; at 3.7 µM", "result": -4, "unit": "%"}, {"measurement": "growth inhibition", "setting": "[5]; [16]", "result": 10, "unit": "%"}, {"measurement": "growth inhibition", "setting": "[5]; at 11.0 µM", "result": 4, "unit": "%"}, {"measurement": "growth inhibition", "setting": "[5]; at 33.0 µM", "result": 47, "unit": "%"}, {"measurement": "growth inhibition", "setting": "[5]; [17]", "result": "95% (active)"}, {"measurement": "growth inhibition", "setting": "[5]; at 50.0 µM", "result": "83.6% (active)"}, {"measurement": "growth inhibition", "setting": "[5]; at 100.0 µM", "result": "99% (active)"}, {"measurement": "growth inhibition", "setting": "[6]; at 1.2 µM", "result": 3, "unit": "%"}, {"measurement": "growth inhibition", "setting": "[6]; at 3.7 µM", "result": 7, "unit": "%"}, {"measurement": "growth inhibition", "setting": "[6]; at 11.0 µM", "result": 13, "unit": "%"}, {"measurement": "growth inhibition", "setting": "[6]; at 33.0 µM", "result": 51, "unit": "%"}, {"measurement": "growth inhibition", "setting": "[6]; at 100.0 µM", "result": "99% (active)"}, {"measurement": "growth inhibition", "setting": "[7]; [16]", "result": 13, "unit": "%"}, {"measurement": "growth inhibition", "setting": "[7]; [17]", "result": "86% (active)"}, {"measurement": "growth inhibition", "setting": "[7]; at 50.0 µM", "result": "94.3% (active)"}, {"measurement": "growth inhibition", "setting": "[8]; at 1.2 µM", "result": 1, "unit": "%"}, {"measurement": "growth inhibition", "setting": "[8]; at 3.7 µM", "result": -4, "unit": "%"}, {"measurement": "growth inhibition", "setting": "[8]; at 11.0 µM", "result": 13, "unit": "%"}, {"measurement": "growth inhibition", "setting": "[8]; at 33.0 µM", "result": "74% (active)"}, {"measurement": "growth inhibition", "setting": "[8]; at 100.0 µM", "result": "99% (active)"}, {"measurement": "growth inhibition", "setting": "[9]; [16]", "result": 5, "unit": "%"}, {"measurement": "growth inhibition", "setting": "[9]; [17]", "result": "96% (active)"}, {"measurement": "growth inhibition", "setting": "[9]; at 50.0 µM", "result": "90.2% (active)"}, {"measurement": "growth inhibition", "setting": "[10]; at 1.2 µM", "result": -4, "unit": "%"}, {"measurement": "growth inhibition", "setting": "[10]; at 3.7 µM", "result": -6, "unit": "%"}, {"measurement": "growth inhibition", "setting": "[10]; [16]", "result": 2, "unit": "%"}, {"measurement": "growth inhibition", "setting": "[10]; at 11.0 µM", "result": 6, "unit": "%"}, {"measurement": "growth inhibition", "setting": "[10]; at 33.0 µM", "result": 61, "unit": "%"}, {"measurement": "growth inhibition", "setting": "[10]; [17]", "result": "85% (active)"}, {"measurement": "growth inhibition", "setting": "[10]; at 50.0 µM", "result": "89% (active)"}, {"measurement": "growth inhibition", "setting": "[10]; at 100.0 µM", "result": "99% (active)"}, {"measurement": "growth inhibition", "setting": "[11]; at 1.2 µM", "result": -1, "unit": "%"}, {"measurement": "growth inhibition", "setting": "[11]; at 3.7 µM", "result": 1, "unit": "%"}, {"measurement": "growth inhibition", "setting": "[11]; at 11.0 µM", "result": 7, "unit": "%"}, {"measurement": "growth inhibition", "setting": "[11]; at 33.0 µM", "result": 57, "unit": "%"}, {"measurement": "growth inhibition", "setting": "[11]; at 100.0 µM", "result": "99% (active)"}, {"measurement": "growth inhibition", "setting": "[12]; at 1.2 µM", "result": -3, "unit": "%"}, {"measurement": "growth inhibition", "setting": "[12]; at 3.7 µM", "result": -1, "unit": "%"}, {"measurement": "growth inhibition", "setting": "[12]; at 11.0 µM", "result": 4, "unit": "%"}, {"measurement": "growth inhibition", "setting": "[12]; at 33.0 µM", "result": 60, "unit": "%"}, {"measurement": "growth inhibition", "setting": "[12]; at 100.0 µM", "result": "99% (active)"}, {"measurement": "growth inhibition", "setting": "[13]; at 1.2 µM", "result": -1, "unit": "%"}, {"measurement": "growth inhibition", "setting": "[13]; at 3.7 µM", "result": -2, "unit": "%"}, {"measurement": "growth inhibition", "setting": "[13]; at 11.0 µM", "result": 6, "unit": "%"}, {"measurement": "growth inhibition", "setting": "[13]; at 33.0 µM", "result": 64, "unit": "%"}, {"measurement": "growth inhibition", "setting": "[13]; at 100.0 µM", "result": "99% (active)"}, {"measurement": "growth inhibition", "setting": "[14]; [16]", "result": 4, "unit": "%"}, {"measurement": "growth inhibition", "setting": "[14]; [17]", "result": "91% (active)"}, {"measurement": "growth inhibition", "setting": "[14]; at 50.0 µM", "result": "91.2% (active)"}, {"measurement": "growth inhibition", "setting": "[15]; at 1.2 µM", "result": -2, "unit": "%"}, {"measurement": "growth inhibition", "setting": "[15]; at 3.7 µM", "result": -2, "unit": "%"}, {"measurement": "growth inhibition", "setting": "[15]; at 11.0 µM", "result": 2, "unit": "%"}, {"measurement": "growth inhibition", "setting": "[15]; at 33.0 µM", "result": 58, "unit": "%"}, {"measurement": "growth inhibition", "setting": "[15]; at 100.0 µM", "result": "98% (active)"}]}
